Results on 13 compounds are retold here after the supplement of paper PMC11732987, “Enantioselective OTUD7B fragment discovery through chemoproteomics screening and high-throughput optimisation” (Communications Chemistry, 2025).

Assay in all cases: log2 ratio of Biotin-Ahx-Ub-VS probe labelling (fragment/DMSO); higher = less target engagement (more negative = stronger competition), active = hit call of the paper (q ≤ 0.05, log2 ratio ≤ -1)
Common to all, as to settings: compound concentration: 200 uM; treatment time: 3 h

The target in one experiment is UniProt O00507. The procedure, abridged: (§1)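 Triplicate samples of HEK293T lysate, 495 µg each, received fragment at 200 µM or vehicle for 3 h, followed by Biotin-Ahx-Ub-VS (0.5 µM final) for 1 h. After NeutrAvidin enrichment of labelled DUBs and LysC/trypsin digestion, peptides were run by diaPASEF LC-MS/MS. The values are average log2 fragment/vehicle ratios from global-median-normalised Spectronaut label-free quantities, tested by unpaired t-test on proteins having ≥2 unique peptides.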
Chain of UniProt O00507 (O00507 whole entry, the tested form may be a part): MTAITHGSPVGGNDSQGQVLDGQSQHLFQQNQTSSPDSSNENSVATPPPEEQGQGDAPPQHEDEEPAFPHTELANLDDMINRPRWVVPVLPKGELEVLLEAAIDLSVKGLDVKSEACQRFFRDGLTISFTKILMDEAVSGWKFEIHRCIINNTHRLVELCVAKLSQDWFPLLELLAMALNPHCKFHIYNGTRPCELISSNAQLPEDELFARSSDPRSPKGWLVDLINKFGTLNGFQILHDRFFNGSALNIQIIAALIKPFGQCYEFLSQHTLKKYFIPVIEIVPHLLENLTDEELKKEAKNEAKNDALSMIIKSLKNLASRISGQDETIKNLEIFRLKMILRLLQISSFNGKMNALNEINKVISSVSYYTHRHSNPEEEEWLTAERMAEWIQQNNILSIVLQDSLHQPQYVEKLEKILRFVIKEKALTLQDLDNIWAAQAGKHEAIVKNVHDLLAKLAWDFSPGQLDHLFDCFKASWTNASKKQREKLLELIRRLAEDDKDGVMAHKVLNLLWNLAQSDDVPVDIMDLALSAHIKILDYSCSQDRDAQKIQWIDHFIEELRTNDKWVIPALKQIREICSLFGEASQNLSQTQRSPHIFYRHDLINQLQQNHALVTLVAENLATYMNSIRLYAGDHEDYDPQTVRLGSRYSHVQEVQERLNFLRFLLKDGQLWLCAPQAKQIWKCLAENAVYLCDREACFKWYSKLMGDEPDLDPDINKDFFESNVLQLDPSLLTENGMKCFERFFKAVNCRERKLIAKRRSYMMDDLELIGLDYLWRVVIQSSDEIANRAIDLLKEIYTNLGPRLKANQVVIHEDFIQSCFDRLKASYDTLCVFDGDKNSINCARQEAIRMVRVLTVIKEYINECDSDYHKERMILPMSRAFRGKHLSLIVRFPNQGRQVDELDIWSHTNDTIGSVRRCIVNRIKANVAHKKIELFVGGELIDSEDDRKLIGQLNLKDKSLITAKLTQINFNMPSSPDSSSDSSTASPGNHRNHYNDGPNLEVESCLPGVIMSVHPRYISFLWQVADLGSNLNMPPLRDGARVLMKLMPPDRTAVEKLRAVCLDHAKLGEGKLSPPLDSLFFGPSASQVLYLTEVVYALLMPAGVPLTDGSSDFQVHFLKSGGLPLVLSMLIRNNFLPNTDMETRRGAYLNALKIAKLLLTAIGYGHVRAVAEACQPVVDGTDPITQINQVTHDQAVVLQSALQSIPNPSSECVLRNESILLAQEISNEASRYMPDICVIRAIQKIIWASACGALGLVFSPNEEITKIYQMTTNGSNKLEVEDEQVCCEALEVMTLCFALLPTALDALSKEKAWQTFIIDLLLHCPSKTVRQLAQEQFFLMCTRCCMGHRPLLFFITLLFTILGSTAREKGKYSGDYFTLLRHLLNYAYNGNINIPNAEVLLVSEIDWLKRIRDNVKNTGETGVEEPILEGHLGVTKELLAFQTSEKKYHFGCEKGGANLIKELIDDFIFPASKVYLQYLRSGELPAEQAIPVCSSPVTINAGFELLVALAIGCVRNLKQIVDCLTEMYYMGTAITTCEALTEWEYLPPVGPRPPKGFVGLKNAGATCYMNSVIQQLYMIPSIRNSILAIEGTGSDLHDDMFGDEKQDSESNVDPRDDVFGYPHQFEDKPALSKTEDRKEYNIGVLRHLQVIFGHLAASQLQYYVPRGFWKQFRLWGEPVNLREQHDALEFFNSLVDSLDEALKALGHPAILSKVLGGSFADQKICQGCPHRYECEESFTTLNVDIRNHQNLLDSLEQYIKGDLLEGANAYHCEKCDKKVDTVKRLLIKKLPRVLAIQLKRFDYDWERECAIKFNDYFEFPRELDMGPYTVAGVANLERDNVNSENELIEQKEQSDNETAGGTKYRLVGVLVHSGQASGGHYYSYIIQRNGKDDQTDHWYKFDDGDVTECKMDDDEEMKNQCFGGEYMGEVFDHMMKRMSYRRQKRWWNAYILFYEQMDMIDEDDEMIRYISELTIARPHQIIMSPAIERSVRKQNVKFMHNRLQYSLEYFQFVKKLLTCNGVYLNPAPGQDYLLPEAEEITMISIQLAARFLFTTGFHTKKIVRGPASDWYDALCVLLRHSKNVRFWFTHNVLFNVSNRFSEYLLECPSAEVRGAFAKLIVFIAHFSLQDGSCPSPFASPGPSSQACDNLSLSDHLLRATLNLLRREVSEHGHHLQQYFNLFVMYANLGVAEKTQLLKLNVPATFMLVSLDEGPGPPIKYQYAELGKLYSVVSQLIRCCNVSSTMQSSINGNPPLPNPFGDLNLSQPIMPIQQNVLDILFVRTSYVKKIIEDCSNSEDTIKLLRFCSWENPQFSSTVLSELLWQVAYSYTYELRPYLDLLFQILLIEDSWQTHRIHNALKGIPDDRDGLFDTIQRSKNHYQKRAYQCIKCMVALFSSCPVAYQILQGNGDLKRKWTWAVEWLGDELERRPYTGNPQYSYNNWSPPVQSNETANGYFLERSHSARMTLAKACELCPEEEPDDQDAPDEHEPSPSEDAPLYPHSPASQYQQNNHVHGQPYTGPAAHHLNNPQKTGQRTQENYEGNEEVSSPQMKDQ

For the next experiment, the target named is UniProt P51784. The procedure, abridged:
as §1

The next experiment deals with T1, UniProt Q5T2D3.
T1 sequence (whole entry): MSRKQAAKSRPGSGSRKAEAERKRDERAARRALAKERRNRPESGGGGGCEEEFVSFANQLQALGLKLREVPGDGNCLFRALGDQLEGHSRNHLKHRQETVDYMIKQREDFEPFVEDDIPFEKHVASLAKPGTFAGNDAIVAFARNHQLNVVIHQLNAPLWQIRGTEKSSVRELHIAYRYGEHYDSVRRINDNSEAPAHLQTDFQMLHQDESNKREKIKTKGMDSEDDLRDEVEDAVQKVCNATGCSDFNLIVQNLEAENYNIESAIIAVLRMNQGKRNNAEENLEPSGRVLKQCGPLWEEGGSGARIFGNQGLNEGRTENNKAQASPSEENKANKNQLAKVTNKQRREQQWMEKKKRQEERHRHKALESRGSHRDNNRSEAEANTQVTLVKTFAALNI
The procedure, abridged:
as §1

For another experiment, the target named is T2, UniProt Q8TE49.
T2 sequence (whole entry): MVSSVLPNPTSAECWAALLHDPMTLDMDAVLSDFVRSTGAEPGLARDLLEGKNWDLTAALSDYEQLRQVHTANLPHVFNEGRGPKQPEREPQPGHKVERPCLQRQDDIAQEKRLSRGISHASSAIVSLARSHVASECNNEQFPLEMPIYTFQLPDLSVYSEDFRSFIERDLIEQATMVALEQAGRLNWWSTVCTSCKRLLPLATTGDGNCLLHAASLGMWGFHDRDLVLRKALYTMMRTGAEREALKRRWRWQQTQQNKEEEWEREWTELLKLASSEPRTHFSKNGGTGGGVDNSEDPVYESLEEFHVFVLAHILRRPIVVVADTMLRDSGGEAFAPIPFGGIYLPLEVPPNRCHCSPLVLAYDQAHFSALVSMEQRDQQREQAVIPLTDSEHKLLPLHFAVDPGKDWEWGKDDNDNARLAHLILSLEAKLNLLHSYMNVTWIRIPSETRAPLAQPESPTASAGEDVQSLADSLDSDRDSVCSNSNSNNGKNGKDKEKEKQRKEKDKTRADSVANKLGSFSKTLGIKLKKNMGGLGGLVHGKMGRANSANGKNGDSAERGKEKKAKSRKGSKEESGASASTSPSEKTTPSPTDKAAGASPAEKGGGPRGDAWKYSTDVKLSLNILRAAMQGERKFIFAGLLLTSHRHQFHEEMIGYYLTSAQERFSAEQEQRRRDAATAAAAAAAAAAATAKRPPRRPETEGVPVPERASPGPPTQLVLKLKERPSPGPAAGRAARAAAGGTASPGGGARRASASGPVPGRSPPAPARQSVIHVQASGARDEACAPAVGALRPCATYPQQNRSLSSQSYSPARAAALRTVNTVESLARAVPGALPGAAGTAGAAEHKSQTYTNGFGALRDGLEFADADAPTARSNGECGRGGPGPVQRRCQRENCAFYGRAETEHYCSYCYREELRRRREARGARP
The procedure, abridged: as §1

For another experiment, the target named is T3, UniProt Q9P2H5.
T3 sequence (whole entry): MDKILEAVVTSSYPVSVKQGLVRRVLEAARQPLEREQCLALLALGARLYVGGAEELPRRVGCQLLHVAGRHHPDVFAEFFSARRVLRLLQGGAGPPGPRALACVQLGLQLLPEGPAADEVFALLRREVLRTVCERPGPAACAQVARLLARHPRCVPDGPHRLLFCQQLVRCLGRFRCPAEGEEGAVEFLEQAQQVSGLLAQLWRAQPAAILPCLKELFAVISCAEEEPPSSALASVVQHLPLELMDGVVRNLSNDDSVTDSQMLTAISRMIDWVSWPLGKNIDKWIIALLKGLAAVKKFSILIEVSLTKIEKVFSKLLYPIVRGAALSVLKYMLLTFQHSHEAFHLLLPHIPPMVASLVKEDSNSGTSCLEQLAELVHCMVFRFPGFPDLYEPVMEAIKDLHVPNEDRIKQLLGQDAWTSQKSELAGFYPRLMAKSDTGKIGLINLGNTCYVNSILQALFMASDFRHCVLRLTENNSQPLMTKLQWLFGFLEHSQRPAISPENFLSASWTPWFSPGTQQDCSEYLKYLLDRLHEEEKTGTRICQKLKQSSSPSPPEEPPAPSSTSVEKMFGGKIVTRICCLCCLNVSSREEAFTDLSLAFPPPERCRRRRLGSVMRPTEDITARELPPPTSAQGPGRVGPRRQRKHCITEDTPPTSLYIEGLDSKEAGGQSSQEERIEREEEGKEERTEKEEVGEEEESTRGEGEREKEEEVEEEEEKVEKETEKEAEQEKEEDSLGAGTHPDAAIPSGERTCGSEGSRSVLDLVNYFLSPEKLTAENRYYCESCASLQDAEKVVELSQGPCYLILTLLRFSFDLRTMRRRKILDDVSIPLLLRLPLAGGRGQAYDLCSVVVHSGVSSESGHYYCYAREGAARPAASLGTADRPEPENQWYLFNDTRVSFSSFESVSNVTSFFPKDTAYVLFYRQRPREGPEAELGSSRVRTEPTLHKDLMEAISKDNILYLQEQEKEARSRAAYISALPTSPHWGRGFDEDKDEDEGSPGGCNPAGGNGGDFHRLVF
In a few lines: as §1

A further experiment concerns the target T4, UniProt Q9UGI0.
T4 sequence (whole entry): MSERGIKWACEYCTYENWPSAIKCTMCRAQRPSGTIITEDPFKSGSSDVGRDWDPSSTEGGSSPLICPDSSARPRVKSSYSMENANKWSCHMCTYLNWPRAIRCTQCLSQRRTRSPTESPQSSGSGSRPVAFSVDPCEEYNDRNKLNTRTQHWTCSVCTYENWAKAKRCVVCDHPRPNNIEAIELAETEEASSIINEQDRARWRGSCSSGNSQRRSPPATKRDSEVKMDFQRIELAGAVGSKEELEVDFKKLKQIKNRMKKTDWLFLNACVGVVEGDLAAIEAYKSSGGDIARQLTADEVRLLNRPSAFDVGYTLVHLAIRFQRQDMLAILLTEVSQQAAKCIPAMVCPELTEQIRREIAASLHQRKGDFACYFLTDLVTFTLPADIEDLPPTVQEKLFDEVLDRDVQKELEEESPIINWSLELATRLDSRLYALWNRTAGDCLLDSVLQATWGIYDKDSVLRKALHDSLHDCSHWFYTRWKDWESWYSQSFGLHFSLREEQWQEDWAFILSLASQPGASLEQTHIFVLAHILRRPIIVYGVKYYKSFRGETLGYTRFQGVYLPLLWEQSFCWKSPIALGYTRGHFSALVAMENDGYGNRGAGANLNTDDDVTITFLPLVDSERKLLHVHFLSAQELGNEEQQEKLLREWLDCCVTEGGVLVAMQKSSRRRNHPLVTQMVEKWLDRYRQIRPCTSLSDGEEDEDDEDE
The procedure, abridged: as §1

Another experiment concerns the target T5, YOD1 (UniProt Q5VVQ6).
T5 sequence (whole entry): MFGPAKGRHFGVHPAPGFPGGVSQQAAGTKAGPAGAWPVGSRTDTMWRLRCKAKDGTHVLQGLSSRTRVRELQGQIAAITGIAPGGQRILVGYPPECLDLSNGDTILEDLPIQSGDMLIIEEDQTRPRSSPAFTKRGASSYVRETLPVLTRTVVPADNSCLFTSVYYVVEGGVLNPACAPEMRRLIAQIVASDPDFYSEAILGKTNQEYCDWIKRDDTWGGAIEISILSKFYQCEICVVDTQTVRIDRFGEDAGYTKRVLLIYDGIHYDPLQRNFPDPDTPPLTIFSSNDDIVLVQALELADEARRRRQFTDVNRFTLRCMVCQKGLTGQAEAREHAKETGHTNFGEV
In a few lines:
as §1

Unmarked numbers belong to inactive results.

Chain of UniProt P51784 (P51784 whole entry): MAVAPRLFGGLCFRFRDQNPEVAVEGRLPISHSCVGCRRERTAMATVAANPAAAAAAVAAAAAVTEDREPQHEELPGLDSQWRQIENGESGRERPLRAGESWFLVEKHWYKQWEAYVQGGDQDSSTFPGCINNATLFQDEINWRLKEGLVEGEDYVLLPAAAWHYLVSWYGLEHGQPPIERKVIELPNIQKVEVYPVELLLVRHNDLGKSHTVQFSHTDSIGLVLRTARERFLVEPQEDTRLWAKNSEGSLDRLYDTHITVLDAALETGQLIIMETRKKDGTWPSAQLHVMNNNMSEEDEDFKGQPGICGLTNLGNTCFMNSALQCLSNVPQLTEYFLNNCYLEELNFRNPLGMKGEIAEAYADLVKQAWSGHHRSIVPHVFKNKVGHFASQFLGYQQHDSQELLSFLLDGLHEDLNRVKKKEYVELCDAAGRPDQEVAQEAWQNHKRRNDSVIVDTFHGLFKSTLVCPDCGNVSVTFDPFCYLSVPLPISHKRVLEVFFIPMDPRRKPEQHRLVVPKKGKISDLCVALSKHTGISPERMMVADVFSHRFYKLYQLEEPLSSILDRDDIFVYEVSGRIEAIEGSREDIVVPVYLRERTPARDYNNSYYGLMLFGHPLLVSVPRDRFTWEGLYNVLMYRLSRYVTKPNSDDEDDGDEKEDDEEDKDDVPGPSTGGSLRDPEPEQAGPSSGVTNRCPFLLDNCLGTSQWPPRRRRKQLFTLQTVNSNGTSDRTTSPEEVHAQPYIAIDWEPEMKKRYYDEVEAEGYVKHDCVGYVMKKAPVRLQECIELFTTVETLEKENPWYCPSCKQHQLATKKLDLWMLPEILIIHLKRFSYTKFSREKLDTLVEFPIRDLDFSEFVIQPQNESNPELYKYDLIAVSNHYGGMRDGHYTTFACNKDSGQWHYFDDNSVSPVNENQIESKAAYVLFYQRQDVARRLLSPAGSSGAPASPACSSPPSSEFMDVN

Regarding `Cc1cccc(N(CCC#N)C(=O)CCl)c1C`, the “log2 ratio of Biotin-Ahx-Ub-VS probe labelling” value (shortened to “log2 ratio”) in the experiment with UniProt O00507 is 0.294; in the experiment with UniProt P51784 it was 0.0536; with UniProt Q5T2D3, -0.0559; in the experiment with UniProt Q8TE49, -1.26 (active); in the experiment with UniProt Q9P2H5 it was -0.386; with UniProt Q9UGI0 it was -0.934. Besides, the “log2 ratio” value with YOD1 was 0.144.

For `CN1C(=O)c2ccc(NC(=O)CCl)cc2C1=O`, the “log2 ratio” value in the experiment with UniProt O00507 was -0.092; with UniProt P51784, -0.0657; in the experiment with UniProt Q5T2D3 it was -0.265; in the experiment with UniProt Q8TE49, -1.43 (active); with UniProt Q9P2H5, -0.23; in the experiment with UniProt Q9UGI0 it was -0.559. The “log2 ratio” value with YOD1 was -0.0267.

Consider `CN(C)S(=O)(=O)c1ccccc1CNC(=O)CCl`, for which the “log2 ratio” value with UniProt O00507 is -0.154; with UniProt P51784 it was 0.0361; in the experiment with UniProt Q5T2D3, -0.255; in the experiment with UniProt Q8TE49, -0.178; with UniProt Q9P2H5 it was -0.0151; with UniProt Q9UGI0, -0.47. Further, in the experiment with YOD1, the “log2 ratio” value is 0.0246.

Regarding `CC(O)CC1CCN(C(=O)CCl)CC1` (stereo unspecified), the “log2 ratio” value with UniProt O00507 is 0.0435; with UniProt P51784, -0.0578; in the experiment with UniProt Q5T2D3, -0.0758; with UniProt Q8TE49, -0.714; with UniProt Q9P2H5 it was 0.0392; with UniProt Q9UGI0, 0.164. In the experiment with YOD1, the “log2 ratio” value was -0.124.

On to `O=C(CCl)N1c2ccccc2NC(=O)C12CCCC2`, for which the “log2 ratio” value was -0.37 in the experiment with UniProt O00507; 0.258 in the experiment with UniProt P51784; -0.0754 with UniProt Q5T2D3; -0.35 with UniProt Q8TE49; 0.0618 in the experiment with UniProt Q9P2H5; -0.0496 with UniProt Q9UGI0. Further, the “log2 ratio” value with YOD1 was -0.0709.

In the case of `Cl.O=C(CCl)NCCc1ncc(F)cc1F`, the “log2 ratio” value with UniProt O00507 is 0.000732; in the experiment with UniProt P51784, -0.132; with UniProt Q5T2D3, -0.431; with UniProt Q8TE49, -0.85; in the experiment with UniProt Q9P2H5 it was -0.675; in the experiment with UniProt Q9UGI0 it was -0.786. Moreover, the “log2 ratio” value in the experiment with YOD1 is -0.195.

Take `NC(=O)C(Cc1ccccc1)NC(=O)CCl` (stereo unspecified): the “log2 ratio” value in the experiment with UniProt O00507 is 0.191; with UniProt P51784 it was -0.0194; with UniProt Q5T2D3, -0.105; in the experiment with UniProt Q8TE49, -0.102; in the experiment with UniProt Q9P2H5, -0.193; in the experiment with UniProt Q9UGI0, -0.398. The “log2 ratio” value with YOD1 was 0.0228.

`Cl.O=C(CCl)NCc1ccnc(Oc2ccccc2F)c1`: the “log2 ratio” value with UniProt O00507 was -0.125; with UniProt P51784 it was 0.0358; with UniProt Q5T2D3, -0.167; in the experiment with UniProt Q8TE49, -0.406; with UniProt Q9P2H5, -0.188; in the experiment with UniProt Q9UGI0 it was -0.246. Further, in the experiment with YOD1, the “log2 ratio” value is -0.103.

Regarding `Cc1cnc2[nH]cc(CCNC(=O)CCl)c2c1`, the “log2 ratio” value with UniProt O00507 is -0.277; with UniProt P51784, 0.0378; with UniProt Q5T2D3, -0.197; in the experiment with UniProt Q8TE49 it was -0.5; with UniProt Q9P2H5, 0.0093; with UniProt Q9UGI0, -0.444. In addition, in the experiment with YOD1, the “log2 ratio” value is -0.097.

Take `Cc1nc(CNC(=O)CCl)c2ccccn12.Cl`: the “log2 ratio” value was 0.444 in the experiment with UniProt O00507; -0.0444 in the experiment with UniProt P51784; -0.454 in the experiment with UniProt Q5T2D3; -0.499 with UniProt Q8TE49; -0.818 in the experiment with UniProt Q9P2H5; -0.311 with UniProt Q9UGI0. The “log2 ratio” value with YOD1 is 0.114.

For the compound `Cc1ccc(C)c(Oc2ccc(CNC(=O)CCl)cn2)c1.Cl`, the “log2 ratio” value was -0.379 with UniProt O00507; -0.367 with UniProt P51784; -0.187 with UniProt Q5T2D3; -0.677 in the experiment with UniProt Q8TE49; -0.375 with UniProt Q9P2H5; -0.886 with UniProt Q9UGI0. The “log2 ratio” value with YOD1 was -0.149.

In the case of `N#Cc1ccc(CNC(=O)CCl)cc1`, the “log2 ratio” value with UniProt O00507 is -0.0509; with UniProt P51784, -0.059; with UniProt Q5T2D3, -0.00706; in the experiment with UniProt Q8TE49, -0.236; with UniProt Q9P2H5 it was -0.0879; with UniProt Q9UGI0, -0.592. Moreover, the “log2 ratio” value with YOD1 is -0.136.

As to `CN(C)C(=O)c1ccc(NC(=O)CCl)cc1`, the “log2 ratio” value is 0.0581 with UniProt O00507; -0.0219 with UniProt P51784; 0.0298 with UniProt Q5T2D3; 0.182 with UniProt Q8TE49; 0.102 with UniProt Q9P2H5; -0.97 with UniProt Q9UGI0. The “log2 ratio” value with YOD1 is 0.0572.
